# Laboratory results reported in publication PMC11062922 (Nature Chemical Biology, 2023).
# Read-outs that look alike come from different tables or passages of the source.
# What was measured:
# Design in all cases: species or system human, MV4-11 + K-562 + COLO205 + SK-N-BE2 + OVCAR-8
# [1] = test system: PSMC4; conditions: read-out: apparent Kd; compound concentrations: 100 nM and 1000 nM (sheet 'Samples'), CATDS: 0.17422831247088; n = 1
# [2] = test system: AMPK-alpha1; conditions: compound concentrations: 100 nM and 1000 nM (sheet 'Samples')
# [3] = test system: NEK9; conditions: compound concentrations: 100 nM and 1000 nM (sheet 'Samples')
# [4] = test system: SRC; conditions: compound concentrations: 100 nM and 1000 nM (sheet 'Samples')
# [5] = test system: DCK; conditions: read-out: apparent Kd, compound concentrations: 100 nM and 1000 nM (sheet 'Samples'), n = 1
# [6] = test system: FECH; conditions: read-out: apparent Kd, compound concentrations: 100 nM and 1000 nM (sheet 'Samples'), n = 1
# [7] = test system: LIMK2; conditions: read-out: apparent Kd, n = 1
# [8] = test system: MAP3K12; conditions: read-out: apparent Kd, compound concentrations: 100 nM and 1000 nM (sheet 'Samples'), n = 1
# [9] = test system: MCM5; conditions: read-out: apparent Kd, compound concentrations: 100 nM and 1000 nM (sheet 'Samples'), n = 1
# [10] = test system: PKM; conditions: read-out: apparent Kd, n = 1
# [11] = test system: PRKACG; conditions: read-out: apparent Kd, compound concentrations: 100 nM and 1000 nM (sheet 'Samples'), n = 1
# [12] = test system: EIF2AK1; conditions: read-out: apparent Kd, n = 1
# [13] = test system: MTHFD1; conditions: read-out: apparent Kd, compound concentrations: 100 nM and 1000 nM (sheet 'Samples'), n = 1
# [14] = test system: NME2;NME2P1; conditions: read-out: apparent Kd, n = 1
# [15] = test system: ADK; conditions: read-out: apparent Kd, compound concentrations: 100 nM and 1000 nM (sheet 'Samples'), n = 1
# [16] = test system: IARS; conditions: read-out: apparent Kd, compound concentrations: 100 nM and 1000 nM (sheet 'Samples'), n = 1
# [17] = test system: CDC42; conditions: read-out: apparent Kd, n = 1
# [18] = test system: GALK1; conditions: read-out: apparent Kd, compound concentrations: 100 nM and 1000 nM (sheet 'Samples'), n = 1
# [19] = test system: RAB5C; conditions: read-out: apparent Kd, n = 1
# [20] = test system: NNT; conditions: read-out: apparent Kd, compound concentrations: 100 nM and 1000 nM (sheet 'Samples'), n = 1
# [21] = compound concentrations:100 nM and 1000 nM (sheet 'Samples')
# 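Throughout, for Kinobeads Data: kinobeads ε competition pulldown from cell lysate, compound preincubated 45 min at 4 °C, bound kinases quantified by LC–MS/MS relative to DMSO control.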
structure (smiles),measurement,setting,value
O=C1NC(=O)/C(=C/c2ccc3ncccc3c2)S1 [RO4603632-000],potency estimated from few doses,[1],1730 nM
COc1cc(Nc2ncc3c(C)nc(-c4cc5ccccc5[nH]4)n3n2)cc(OC)c1OC [GW869516X],Kinobeads Data,[2],no target
same,Kinobeads Data,[3],no target
same,Kinobeads Data,[4],no target
Cn1ncc2c(N)ncnc21 [SKF-18267],potency estimated from few doses,[5]; CATDS: 4.5565133541076702E-3,987 nM
same,potency estimated from few doses,[6]; CATDS: 4.0094324755209198E-3,1330 nM
same,potency estimated from few doses,"[7]; compound concentrations: 100 nM and 1000 nM (sheet 'Samples'), CATDS: 3.7102033319592401E-3",1630 nM
same,potency estimated from few doses,[8]; CATDS: 4.9126246890692504E-3,843 nM
COc1cc(Nc2nccc(-c3cnn4ncccc34)n2)cc(OC)c1 [GW801372X],potency estimated from few doses,[9]; CATDS: 1.9115246172466901E-2,1390 nM
COc1cc(Nc2nccc(N3CCC(NC(=O)c4cccc(NC(C)=O)c4)C3)n2)cc(OC)c1OC (stereo not drawn) [GSK1379754A],potency estimated from few doses,"[10]; compound concentrations: 100 nM and 1000 nM (sheet 'Samples'), CATDS: 8.1586836054847095E-2",1900 nM
Cc1ccccc1-n1ncc(C(=O)c2ccccc2)c1N [RO1151248-000],potency estimated from few doses,[11]; CATDS: 2.9121921896178699E-2,613 nM
CCn1c(-c2nonc2N)nc2c(C#CC(C)(C)O)nc(O[C@@H](CN)c3ccccc3)cc21.O=C(O)C(F)(F)F [GSK1007102B],potency estimated from few doses,[12]; [21],996 nM
CCN(CC)Cc1ccc(Nc2nccc(-c3cnn4ncccc34)n2)cc1 [GW780056X],potency estimated from few doses,[13]; CATDS: 2.2377842490129501E-2,921 nM
Cc1cccc(Nc2nc(N[C@H]3CCNC3)ncc2C(N)=O)c1.Cl [GSK2197149A],potency estimated from few doses,[14]; [21],1460 nM
CCn1c(-c2cccnc2O)nc2cnccc21 [SB-736715],potency estimated from few doses,[5]; CATDS: 1.18043457558384E-2,2290 nM
same,potency estimated from few doses,"[12]; compound concentrations: 100 nM and 1000 nM (sheet 'Samples'), CATDS: 1.2624621535744099E-2",1920 nM
O=C1N=C(NCc2c(Cl)cccc2Cl)S/C1=C\c1ccc2ncccc2c1 [RO4600445-000],potency estimated from few doses,[15]; CATDS: 0.24369856841726101,1350 nM
O=C1N=C(NCc2cccs2)O/C1=C\c1ccc2ncccc2c1 [RO4624208-000],potency estimated from few doses,[15]; CATDS: 4.98118638137824E-2,1390 nM
O=C(O)C(F)(F)F.O=c1[nH]ccc2nc(N[C@@H]3CCNC3)nc(Nc3ccc4c(c3)S(=O)(=O)CC4)c12 [GSK2181306A],potency estimated from few doses,[16]; CATDS: 8.0761213761314007E-3,1860 nM
Cl.Cl.NC(CNC(=O)c1cc(Br)c(-c2ccnc3[nH]ccc23)s1)c1ccccc1.NC(CNC(=O)c1cc(Br)c(-c2ccnc3[nH]ccc23)s1)c1ccccc1 (stereo not drawn) [GSK1322949A],potency estimated from few doses,"[17]; compound concentrations: 100 nM and 1000 nM (sheet 'Samples'), CATDS: 2.9749426965709602E-2",1240 nM
same,potency estimated from few doses,[18]; CATDS: 2.6759379349231501E-2,1600 nM
same,potency estimated from few doses,[8]; CATDS: 3.2066551551393298E-2,1040 nM
same,potency estimated from few doses,[9]; CATDS: 2.5853375360702799E-2,1760 nM
same,potency estimated from few doses,[13]; CATDS: 2.96394051410106E-2,1250 nM
same,potency estimated from few doses,"[19]; compound concentrations: 100 nM and 1000 nM (sheet 'Samples'), CATDS: 2.6344655895194399E-2",1670 nM
CC(C)Oc1ccc2c(-c3ccnc(Nc4ccc(N5CCN(C)CC5)cc4)n3)cnn2n1 [GW696155X],potency estimated from few doses,[7]; [21],883 nM
CC(C)Nc1cc(-c2ccc3c(N)n[nH]c3c2)nc(N)n1 [GSK2221681A],potency estimated from few doses,[17]; [21],1530 nM
CS(=O)(=O)Nc1cccc(-c2ccc3c(NC(=O)C4CC4)n[nH]c3c2)c1 [SB-742864],potency estimated from few doses,[18]; CATDS: 0.105390971488214,1820 nM
same,potency estimated from few doses,"[14]; compound concentrations: 100 nM and 1000 nM (sheet 'Samples'), CATDS: 0.103585369709675",1910 nM
O=C1N=C(NCCCc2ccccc2)S/C1=C\c1ccc2ncccc2c1 [RO4493941-000],potency estimated from few doses,[6]; CATDS: 5.9450857327724899E-2,1950 nM
COc1ccc(-c2cc3c(N)ncnc3o2)cc1 [GW642138X],potency estimated from few doses,[20]; CATDS: 0.135417913174183,1070 nM
Cl.Cl.NCC(NCc1ccc(-c2ccnc3[nH]ccc23)s1)c1ccccc1.NCC(NCc1ccc(-c2ccnc3[nH]ccc23)s1)c1ccccc1 (stereo not drawn) [GSK1321565A],potency estimated from few doses,[10]; [21],2050 nM
Nc1nc(-c2ccc3c(N)n[nH]c3c2)cc(N2CCCC(NC(=O)c3ccccc3)C2)n1 (stereo not drawn) [GSK2286775B],potency estimated from few doses,[19]; [21],1520 nM
NS(=O)(=O)c1ccc(N/N=C2\C(=O)Nc3ccc4ncccc4c32)cc1 [GW305178X],potency estimated from few doses,[11]; CATDS: 4.9106390332169098E-2,1030 nM
COc1ccc(Nc2nccc(NCCNC(=O)Nc3cc(C)ccc3C)n2)cc1 [GSK1379899A],potency estimated from few doses,[16]; CATDS: 4.14736343029877E-2,1920 nM
Cl.Nc1nc(-c2ccc3c(c2)C(=Cc2cc(Br)c(O)c(Br)c2)C(=O)N3)cs1 [GW407323A],potency estimated from few doses,[20]; CATDS: 3.26521392467971E-2,987 nM
